Several values for one entry are separate records, joined by “and”; a condition that tells them apart may be missing. Identical values can stand only once. The campaign covered roughly 18,000 compounds. About 750 (4.2%) were called active. Where a call stands in place of a potency, no number is given. Another 13% or so got no clear call; they are omitted. Calls come from the whole dose curve; tested in HEK293 cells. Many of the other results were omitted from the sample, so actives are more common in it than they were. The source holds several records for some structures; these can differ, active in one and inactive in another.
test: qHTS for Inhibitors of binding or entry into cells for Lassa Virus; settings: Lassa virus pseudotyped entry inhibition, cell-based qHTS; series mostly up to 49.2 µM
Potency is the fitted concentration of half-maximal effect.

Structure (SMILES)	activity change, negative = inhibition	Potency
C[C@H]1Cc2c(COc3ccccc3)nc3c(c2CO1)CN(C(=O)Nc1cccc(C#N)c1)CC3	-15.7% [at 8.59 µM] (inactive) and -11.7% [at 8.59 µM] (inactive)	–
CCc1cc2c(nc1CC)CCN(CCC(C)=NOC[C@@H](O)COCc1ccco1)C2	3.34% [at 8.59 µM] (inactive)	–
O=Cc1c(Cl)cccc1Cl	inactive	–
Nc1ncnc2c1ncn2C1CC(O)C(CO)O1 (configuration not stated)	inactive	–
CC1C(O)CC2C(C(=O)O)=CO[C@@H](O[C@H]3OC(CO)C(O)C(O)C3O)C21 (some centres not stated)	inactive	–
CC[C@H](C)[C@H](NC(=O)[C@@H](N)CCC(=O)O)C(=O)N[C@@H](CC(C)C)C(=O)N[C@@H](CC(=O)O)C(=O)N[C@H](C(=O)N1CCC[C@H]1C(=O)N[C@@H](CO)C(=O)N[C@H](C(=O)O)[C@@H](C)O)C(C)C	inactive	–
O=c1cc(-c2ccc(O)cc2)oc2c([C@@H]3O[C@H](CO)[C@@H](O)[C@H](O)[C@H]3O)c(O)cc(O)c12	inactive	–
CCc1noc(C)c1C(=O)NCCN1Cc2cc(OC)ccc2OC(CC)C1 (configuration not stated)	inactive	–
CC(C)NC[C@H](O)c1ccc2ccccc2c1	inactive	–
CC[C@]1(O)C[C@@H]2CN(CCc3c([nH]c4ccccc34)[C@@](C(=O)OC)(c3cc4c(cc3OC)N(C)[C@H]3[C@@](O)(C(=O)OC)[C@H](OC(C)=O)[C@]5(CC)C=CCN6CC[C@]43[C@@H]65)C2)C1	–	inactive and 22.4 µM (active)
O=[N+]([O-])c1ccc(CN2CC(N3CC=CC3)CS2(=O)=O)cc1 (configuration not stated)	inactive	–
Cc1nnc(C(=O)NC(C)(C)c2nc(C(=O)NCc3ccc(F)cc3)c(O)c(=O)n2C)o1	inactive	–
NC(=O)C(=O)N/N=C/c1ccc([N+](=O)[O-])o1	inactive	–
CCCC[C@]12Cc3cc(C#N)ccc3[C@H](O1)c1c(cc(-c3ccccc3)oc1=O)O2	20.3% [at 8.59 µM] (inactive)	–
CCOc1ccc(NS(=O)(=O)c2ccc(N)cc2)nn1	inactive	–
O=C(NCC1Cc2cc(F)cc(-c3cnccn3)c2O1)C1COc2ccccc2O1 (configuration not stated)	inactive	–
O=C(C1CCCCC1)N1C[C@H](O)[C@H](n2cc(-c3ccc(F)cc3)nn2)C[C@@H]1c1ccccc1	inactive	–
O=C1C2=C(C(=O)c3ccccc31)[C@H]1O[C@](CCCCN3C(=O)c4ccccc4C3=O)(Cc3c1ccc1ccccc31)O2	10.1% [at 8.59 µM] (inactive)	–
CC(C)c1ccc2c(c1)c(SC(C)(C)C)c(CC(C)(C)C(=O)O)n2Cc1ccc(Cl)cc1	–	25.1 µM (active)
CC(C)(O)CCC(O)[C@@](C)(O)C1CC[C@]2(O)C3=CC(=O)C4CC(O)C(O)C[C@]4(C)C3CC[C@]12C (some centres not stated)	inactive	–
COC1CC(OC2CC[C@@]3(C=O)C4CC[C@]5(C)C(C6=CC(=O)OC6)CC[C@@]5(O)C4CC[C@]3(O)C2)OC(C)C1O (some centres not stated)	–	0.282 µM (active)
CCCC1C(=O)N2C(N(C)C)=Nc3ccc(C)cc3N2C1=O (configuration not stated)	inactive	–
Oc1ccc(Cl)c2c1CCC2	inactive	–
COC(=O)C12C[C@H](C)C3C(C)C(c4ccccc4C31)N2C(=O)C(F)(F)F (some centres not stated)	4.09% [at 8.59 µM] (inactive)	–
Cc1cccc(CNC(=O)c2cnn(-c3nccc(-c4ccccc4F)n3)c2C2CC2)n1	inactive	–
Cc1ccc(-c2nn(CC(C)(C)C)c3ncnc(N)c23)cc1	inactive	–

Structure (SMILES)	activity change, negative = inhibition	Potency
CC(C)=CCC[C@]1(C)[C@@H](CC=C(C)C)C[C@@]2(CC=C(C)C)C(=O)[C@]1(C(=O)C(C)C)C(=O)C(CC=C(C)C)=C2O	–	12.6 µM (active)
COC(=O)C(C(=O)OC)C1c2ccccc2C=C(C2CC2)N1C(=O)OC (configuration not stated)	inactive	–
Cc1ccc(S(=O)(=O)N2CCC(=O)N([C@H](COCc3ccccc3)Cc3ccccc3)CC2)cc1	inactive	–
CCOC(=O)Cn1c(=O)sc2cccc(Cl)c21	inactive	–
COc1ccc(O[C@H]2C=C[C@@H](c3ccccc3)O[C@H]2CON=C[C@@H](C)[C@H](OCc2ccccc2)C(C)C)cc1	-25.5% [at 8.59 µM] (inactive)	–
CCC1CN(CCNC(=O)c2cccnc2C)Cc2cc(OC)ccc2O1 (configuration not stated)	inactive	–
NNc1nnc(Cc2ccncc2)c2ccccc12	inactive	–
COc1ccc(CC(N)C(=O)NC2C(O)[C@H](n3cnc4c(N(C)C)ncnc43)O[C@@H]2CO)cc1 (some centres not stated)	–	3.98 µM (active)
COc1ccc(C[C@H](N)C(=O)N[C@@H]2[C@H](O)[C@H](n3cnc4c(N(C)C)ncnc43)O[C@@H]2CO)cc1	–	2.51 µM (active)
C[C@@H]1O[C@@H](OC[C@H]2O[C@@H](Oc3cc(O)c4c(c3)O[C@H](c3ccc(O)c(O)c3)CC4=O)[C@H](O)[C@@H](O)[C@@H]2O)[C@H](O)[C@H](O)[C@H]1O	inactive	–
CCOC(=O)CN1C(=O)NC(CCc2ccccc2)C(C(C)=O)=C1C (configuration not stated)	-20.9% [at 8.59 µM] (inactive)	–
CCCCCCCCCCCC(=O)O[C@H](CC(=O)O)C[N+](C)(C)C	inactive	–
CCN(CC)CCCC(C)Nc1ccnc2cc(Cl)ccc12 (configuration not stated)	inactive	–
CCn1ccnc1C[C@@H]1COc2ccccc2O1	inactive	–
NCCCNCCCCN(CCCN)/[N+]([O-])=N/O	inactive	–
COc1cc(=O)n2c(c1C(=O)NC(C)c1ccco1)CCN(C(=O)c1cn3ccc(C)cc3n1)CC2 (configuration not stated)	inactive	–
CO[C@@]12[C@@H](COC(N)=O)C3=C(C(=O)C(C)=C(N)C3=O)N1C[C@@H]1N[C@@H]12	inactive	–
CNCC[C@H](Oc1ccc(C(F)(F)F)cc1)c1ccccc1	–	inactive and 28.2 µM (active)
CN(Cc1cccc2ncccc12)C(=O)c1cnn(-c2nccc(-c3ccccc3F)n2)c1C1CC1	–	12.6 µM (active)
Cc1ccc(-c2ncc(Cl)cc2-c2ccc(S(C)(=O)=O)cc2)cn1	inactive	–
C[C@H]1Cc2c(-c3ccccc3)nc3c(c2CO1)CN(S(=O)(=O)c1ccc(Cl)c2nonc12)CC3	-12.5% [at 8.59 µM] (inactive)	–
COc1ccc(NC(=O)C[C@H]2C(=O)N(CCc3ccccc3)C[C@@H]2C)cc1	inactive	–
COC(=O)[C@H](CC(C)C)NS(=O)(=O)c1c(F)cccc1F	inactive	–
COC(=O)C1=C(C(=O)OC)[C@@H]2N(C)c3ccccc3[C@@]23C[C@@H](C(=O)OC)N(C(=O)c2ccco2)C3=N1	11.9% [at 8.59 µM] (inactive)	–
C=CCC1CCC(=O)N2CCCC12 (configuration not stated)	6.13% [at 107 µM] (inactive)	–
COc1ccccc1-c1ccnc(-n2ncc(C(=O)NCCc3ccncc3)c2C)n1	inactive	–

Structure (SMILES)	activity change, negative = inhibition	Potency
CCC1CN(CCNC(=O)c2ccsc2)Cc2cc(OC)ccc2O1 (configuration not stated)	inactive	–
COC(=O)C1=C(C)N(Cc2ccccc2)C(=NCCc2ccccn2)NC1c1cccc(C(F)(F)F)c1 (configuration not stated)	-11.6% [at 8.59 µM] (inactive)	–
CCC1CN(CCNC(=O)c2cccc(C)n2)Cc2cc(OC)ccc2O1 (configuration not stated)	inactive	–
O=C1NC(CC(=O)N2CCC(n3c(C4CCC4)nc4cccnc43)CC2)c2ccccc21 (configuration not stated)	inactive	–
COc1ccc(-n2c(CNC(=O)c3cc(C(F)(F)F)ccc3Cl)nnc2SC)cc1	inactive	–
Fc1ccc(C(OCCN2CCN(C/C=C\c3ccccc3)CC2)c2ccc(F)cc2)cc1	–	28.2 µM (active)
CN[C@@H]1[C@@H](O)[C@@H](O[C@@H]2[C@H](O)[C@H](O[C@H]3OC(CN)=CC[C@H]3N)[C@@H](N)C[C@H]2N)OCC1(C)O (some centres not stated)	inactive	–
COc1ccccc1-c1nc(NCCNC(C)=O)c2ccccc2n1	inactive	–
CC1(C)OC[C@@H](COC(=O)CCc2ccc(OC[C@@H](O)CNCCNC(=O)N3CCOCC3)cc2)O1	inactive	–
CC(=O)Oc1ccccc1C(=O)Nc1ncc([N+](=O)[O-])s1	–	7.94 µM (active)
CC(C)c1cnc(NC(=O)Cc2ccccc2)s1	inactive	–
CO[C@H]1[C@@H](O)[C@H](N)[C@@H](O[C@H]2O[C@H]([C@H](C)N)CC[C@H]2N)[C@H](O)[C@@H]1N(C)C(=O)CN	inactive	–
O=C(/C=C/c1ccccc1)c1ccccc1O	inactive	–
CCCCN1CC(COCc2ccccc2)OCCS1(=O)=O (configuration not stated)	inactive	–
CC[C@@H]1Cc2cc(O)ccc2C2=C1c1ccc(O)cc1C[C@H]2CC	–	20 µM (active)
COc1ccc(-c2c(C)cc3oc(=O)cc(-c4ccccc4)c3c2C)cc1F	inactive	–
COc1ccc(CCC(=O)c2c(O)cc(OC3OC(CO)C(O)C(O)C3O[C@@H]3OC(C)C(O)C(O)C3O)cc2O)cc1O (some centres not stated)	inactive	–
C#CCN([C@@H](C)C(=O)OCC)S(=O)(=O)c1ccc(Br)cc1F	inactive	–
Nc1nccc(-c2c(-c3ccc(F)cc3)ncn2CCCN2CCOCC2)n1	inactive	–
O=C(Nc1cccc(C(F)(F)F)c1)c1cc(Br)cc(Br)c1O	–	3.98 µM (active)
COc1cccc([C@@H]2Oc3ccc(Br)cc3C(=O)[C@H]2OC(=O)NCc2ccc3c(c2)OCO3)c1	inactive	–
CCCCCCCC/C=C\CCCCCCCC(=O)OC[C@H](CO)OC(C)=O	inactive	–
CC1(C)S[C@@H]2[C@H](N=CN3CCCCCC3)C(=O)N2[C@H]1C(=O)O	inactive	–
C#C[C@]1(OC(=O)CCCCCC)CC[C@H]2[C@@H]3CCC4=CC(=O)CC[C@@H]4[C@H]3CC[C@@]21C	–	31.6 µM (active)
COc1cccc(CN2CCC3(CC2)c2ccccc2[C@@H](NC(=O)c2ccccc2OC)[C@@H]3O)c1	inactive	–

Reference: PubChem BioAssay AID720533 (National Center for Advancing Translational Sciences (NCATS), 2013)
